# Measured values published in PubChem BioAssay (Tox21).
# Results filed as inconclusive are left out. Active and inactive are the calls of the source. The call rests on the fitted dose curve; in most records, active means well fitted activation curve with a large enough effect in the signal ratio in the repeat runs (not every such curve was filed as active); inconclusive means weak or mixed curves, or effect the other way; inactive means no such curve, though single readings can be large or run the other way; the % refers to the signal ratio.
# Target: Peroxisome proliferator-activated receptor gamma (Homo sapiens) (UniProt P37231)
# Sequence (P37231 whole entry, looked up): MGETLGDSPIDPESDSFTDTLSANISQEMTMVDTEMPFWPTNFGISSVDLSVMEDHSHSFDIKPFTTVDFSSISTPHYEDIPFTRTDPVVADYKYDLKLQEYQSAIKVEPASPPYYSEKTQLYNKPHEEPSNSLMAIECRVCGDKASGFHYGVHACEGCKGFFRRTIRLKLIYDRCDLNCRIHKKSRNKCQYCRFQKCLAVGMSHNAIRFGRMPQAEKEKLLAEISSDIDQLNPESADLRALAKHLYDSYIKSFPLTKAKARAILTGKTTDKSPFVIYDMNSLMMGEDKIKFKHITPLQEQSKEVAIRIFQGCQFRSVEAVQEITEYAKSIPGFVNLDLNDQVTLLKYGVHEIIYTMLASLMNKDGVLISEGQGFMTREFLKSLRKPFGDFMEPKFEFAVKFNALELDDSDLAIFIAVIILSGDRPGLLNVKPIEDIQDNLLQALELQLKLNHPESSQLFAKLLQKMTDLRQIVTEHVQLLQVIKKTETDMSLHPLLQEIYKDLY
# Experiment: qHTS assay to identify small molecule agonists of the peroxisome proliferator-activated receptor gamma (PPARg) signaling pathway (AID 743094)
# Conditions: HEK293H PPARg-UAS-bla, beta-lactamase FRET ratio, 17 h; series mostly up to 57 µM; activation: at the top concentration
# In short: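 Cells from the PPARg UAS-bla HEK293H line are plated and incubated 5 h at 37C. Compounds in DMSO are pinned in and left 17 h at 37C. LiveBLAzer B/G substrate is then added for 1 h at room temperature before fluorescence is measured.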
# On the % scale 0 is the no-effect control and ±100 the full control effect; potency means the concentration at half of the fitted maximal effect.
SMILES,activation,Potency
CC(C)N(C(=O)SC/C(Cl)=C/Cl)C(C)C,-0.0287% [at 78.9 µM] (inactive),
CCCCN(CCCC)C(=S)S,-1.88% (inactive),
O=[N+]([O-])c1ccc(CCl)cc1,-2.59% (inactive),
Cc1ccc(C)c2ccccc12,1.31% (inactive),
CCOC(=O)CCN(SN(C)C(=O)Oc1cccc2c1OC(C)(C)C2)C(C)C,2.07% (inactive),
CCCCc1ccccc1,4.12% (inactive),
CCOP(=S)(OCC)Oc1cc(C)nc(N(CC)CC)n1,3.33% (inactive),
Clc1cc(Cl)c(-c2cc(Cl)c(Cl)cc2Cl)cc1Cl,-10.4% (inactive),
CNC(=O)CSP(=O)(OC)OC,0.519% (inactive),
O=S(=O)(O)F,1.42% [at 78.9 µM] (inactive),
COc1ccc2[nH]cc(CCN(C(C)C)C(C)C)c2c1,-1.56% [at 78.9 µM] (inactive),
CCCCC/C=C\C/C=C\C/C=C\C/C=C\CCCC(=O)NCC(=O)O,-0.604% [at 7.08 µM] (inactive),
O=S1OCC2C(CO1)C1(Cl)C(Cl)=C(Cl)C2(Cl)C1(Cl)Cl (stereo unspecified),,inactive
CN(C)c1ccc(N)cc1,5.71% (inactive),
CC(C)(C)c1ccc(OP(=O)(Oc2ccccc2)Oc2ccccc2)cc1,3.36% [at 78.9 µM] (inactive),
ClC1=C(Cl)[C@]2(Cl)[C@@H]3[C@H]4C[C@H]([C@@H]5O[C@H]45)[C@@H]3[C@@]1(Cl)C2(Cl)Cl,0.81% (inactive),
COC(=O)/C=C(\C)OP(=O)(OC)OC,4.92% (inactive),
ClC1(Cl)C2(Cl)C3(Cl)C4(Cl)C(Cl)(Cl)C5(Cl)C3(Cl)C1(Cl)C5(Cl)C24Cl (stereo unspecified),1.3% (inactive),
CNC(=O)Oc1cc(C)cc(C(C)C)c1,1.43% (inactive),
N#Cc1ccc(N(CC(N)=O)CC(F)(F)F)cc1C(F)(F)F,,692 nM (active)
Clc1ccc(C(c2ccc(Cl)cc2)C(Cl)Cl)cc1,,inactive
